# Measured values as given in PubChem BioAssay (NCATS).
# Results filed as inconclusive are left out. Unmarked numbers belong to inactive results. Activity calls are given as the source filed them. Calls follow the shape of the dose curve; as a rule, active = well fitted curve in the direction sought with a large enough effect; inconclusive = small, poorly fitted or top-dose-only effect, or another doubt; inactive = no such curve, though single readings can be large; an effect the other way counts as inactive or inconclusive.
# How the values were obtained:
# [1] = Quantitative High-Throughput drug screen in 47 multiple myeloma cell lines against the NCATS MIPE library collection: KMS12BM_JCRB cell viability assay (AID 1918971); also: nearly all actives have a fitted effect of over 35% in size
# Summary of the method: (§1)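 Viability readout: CellTiter-Glo luminescence following 5 min room-temperature incubation with reagent. Prior exposure: 48 h, 37C, humidified 5% CO2, 500 cells per well.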
# [2] = Quantitative High-Throughput drug screen in 47 multiple myeloma cell lines against the NCATS MIPE library collection: KMS26_JCRB cell viability assay (AID 1918975); also: nearly all actives have a fitted effect of over 45% in size;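 as to viability (% of DMSO): 100% = DMSO-treated wells and 0% = wells with media only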
# Summary of the method: as §1
# [3] = Quantitative High-Throughput drug screen in 47 multiple myeloma cell lines against the NCATS MIPE library collection: OCIMY1_PLB cell viability assay (AID 1918979); also: nearly all actives have a fitted effect of over 35% in size;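 as to viability: 100% = DMSO-only wells and 0% = cell-free media-only wells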
# Summary of the method: (§2)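 MIPE 4.0 approved/investigational drugs; 500 cells/well; 48 h 37 °C humidified 5% CO2; CTG luminescence readout; DMSO = 100%, media = 0% viability.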
# [4] = Quantitative High-Throughput drug screen in 47 multiple myeloma cell lines against the NCATS MIPE library collection: MM1R_ATCC cell viability assay (AID 1918981); also: nearly all actives have a fitted effect of over 35% in size
# Summary of the method: as §2
# [5] = Quantitative High-Throughput drug screen in 47 multiple myeloma cell lines against the NCATS MIPE library collection: LP1_DSMZ cell viability assay (AID 1918982); also: nearly all actives have a fitted effect of over 35% in size
# Summary of the method: as §2
# [6] = Quantitative High-Throughput drug screen in 47 multiple myeloma cell lines against the NCATS MIPE library collection: KMS28PE_JCRB cell viability assay (AID 1918983); also: nearly all actives have a fitted effect of over 35% in size
# Summary of the method: as §2
# [7] = Quantitative High-Throughput drug screen in 47 multiple myeloma cell lines against the NCATS MIPE library collection: OCIMY7_PLB cell viability assay (AID 1918987); conditions: OCI-MY7 myeloma viability, CellTiter-Glo ATP, 48 h; viability (% of DMSO): at 45.8 µM (top of the series); also: nearly all actives have a fitted effect of over 65% in size
# Summary of the method: as §2
# [8] = Quantitative High-Throughput drug screen in 47 multiple myeloma cell lines against the NCATS MIPE library collection: KMS12PE_JCRB cell viability assay (AID 1918972); also: nearly all actives have a fitted effect of over 30% in size;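 as to viability: 100% = DMSO only wells and 0% = wells with media alone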
# Summary of the method: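 Approved and investigational drugs from MIPE 4.0 were added by pin tool to 500 cells per well. After 48 hours at 37C, ATP-based CellTiter-Glo luminescence indicated remaining viability.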
# [9] = Quantitative High-Throughput drug screen in 47 multiple myeloma cell lines against the NCATS MIPE library collection: KMS20_JCRB cell viability assay (AID 1918973); also: nearly all actives have a fitted effect of over 45% in size
# Summary of the method: (§3)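 qHTS of the MIPE 4.0 collection: 500 myeloma cells/well, 48 h drug exposure at 37C in 5% CO2, then CellTiter-Glo for 5 min at room temperature before luminescence reading.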
# [10] = Quantitative High-Throughput drug screen in 47 multiple myeloma cell lines against the NCATS MIPE library collection: KMS21BM_JCRB cell viability assay (AID 1918974); conditions: ATP luminescence, 48 h; viability: at 45.8 µM (top of the series)
# Summary of the method: as §3
# [11] = Quantitative High-Throughput drug screen in 47 multiple myeloma cell lines against the NCATS MIPE library collection: MMM1_PLB cell viability assay (AID 1918976); also: nearly all actives have a fitted effect of over 35% in size
# Summary of the method: as §2
# [12] = Quantitative High-Throughput drug screen in 47 multiple myeloma cell lines against the NCATS MIPE library collection: NCIH929_DSMZ cell viability assay (AID 1918978); also: nearly all actives have a fitted effect of over 35% in size
# Summary of the method: as §2
# [13] = Quantitative High-Throughput drug screen in 47 multiple myeloma cell lines against the NCATS MIPE library collection: MM1S_ATCC cell viability assay (AID 1918980); also: nearly all actives have a fitted effect of over 45% in size
# Summary of the method: as §2
# [14] = Quantitative High-Throughput drug screen in 47 multiple myeloma cell lines against the NCATS MIPE library collection: L363_DSMZ cell viability assay (AID 1918984); conditions: L363 myeloma viability, CellTiter-Glo ATP luminescence, 48 h; viability (% of control): at 45.8 µM (top of the series); also: nearly all actives have a fitted effect of over 40% in size
# Summary of the method: as §2
# [15] = Quantitative High-Throughput drug screen in 47 multiple myeloma cell lines against the NCATS MIPE library collection: KMS34_JCRB cell viability assay (AID 1918985); also: nearly all actives have a fitted effect of over 40% in size
# Summary of the method: as §2
# [16] = Quantitative High-Throughput drug screen in 47 multiple myeloma cell lines against the NCATS MIPE library collection: OCIMY5_PLB cell viability assay (AID 1918988); also: nearly all actives have a fitted effect of over 65% in size
# Summary of the method: as §2
# [17] = Quantitative High-Throughput drug screen in 47 multiple myeloma cell lines against the NCATS MIPE library collection: OPM1_PLB cell viability assay (AID 1918989); also: nearly all actives have a fitted effect of over 40% in size
# Summary of the method: as §2
# [18] = Quantitative High-Throughput drug screen in 47 multiple myeloma cell lines against the NCATS MIPE library collection: U266_ATCC cell viability assay (AID 1919864); also: nearly all actives have a fitted effect of over 35% in size
# Summary of the method: as §2
# [19] = Quantitative High-Throughput drug screen in 47 multiple myeloma cell lines against the NCATS MIPE library collection: SKMM1_PLB cell viability assay (AID 1919863); conditions: SKMM1 myeloma viability, CellTiter-Glo ATP, 48 h; viability: active compounds read low; also: nearly all actives have a fitted effect of over 35% in size
# Summary of the method: as §2
# [20] = Quantitative High-Throughput drug screen in 47 multiple myeloma cell lines against the NCATS MIPE library collection: MOLP8_DSMZ cell viability assay (AID 1918977); also: nearly all actives have a fitted effect of over 45% in size;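 as to viability (% of control): 100% = DMSO-only wells and 0% = media-only wells without cells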
# Summary of the method: as §2
# Potency is read from the fitted curve at half-maximal effect.
compound,measurement,setting,value
COC(=O)[C@H](c1ccccc1Cl)N1CCc2sccc2C1,Potency,[1],inactive
same,Potency,[2],inactive
same,Potency,[3],inactive
same,Potency,[4],inactive
same,Potency,[5],inactive
same,Potency,[6],inactive
same,Potency,[7],20.9 µM (active)
O=C(c1ccc(C=Cc2n[nH]c3ccccc23)cc1)N1CCNCC1,Potency,[8],2.35 µM (active)
same,Potency,[9],1.87 µM (active)
same,Potency,[10],0.59 µM (active)
same,Potency,[2],16.6 µM (active)
same,Potency,[11],5.26 µM (active)
same,Potency,[12],2.35 µM (active)
same,Potency,[13],16.6 µM (active)
same,Potency,[4],13.2 µM (active)
same,Potency,[6],6.62 µM (active)
same,Potency,[14],3.72 µM (active)
same,Potency,[15],10.5 µM (active)
same,Potency,[7],0.662 µM (active)
same,Potency,[16],14.8 µM (active)
same,Potency,[17],2.64 µM (active)
same,Potency,[18],18.7 µM (active)
O=c1[nH]c(=O)n([C@H]2C[C@@H](O)[C@@H](CO)O2)cc1C(F)(F)F,Potency,[1],8.33 µM (active)
same,Potency,[11],3.32 µM (active)
same,Potency,[12],10.5 µM (active)
same,Potency,[13],10.5 µM (active)
same,Potency,[4],7.43 µM (active)
same,Potency,[5],inactive
same,Potency,[6],16.6 µM (active)
same,Potency,[7],7.43 µM (active)
same,Potency,[16],14.8 µM (active)
same,Potency,[19],5.9 µM (active)
same,Potency,[18],inactive
COc1nccc(-c2c(-c3ccc(F)cc3)ncn2C2CCC(O)CC2)n1 (configuration not stated),Potency,[1],20.9 µM (active)
same,Potency,[2],6.62 µM (active)
same,Potency,[3],inactive
same,Potency,[13],4.69 µM (active)
same,Potency,[4],18.7 µM (active)
same,Potency,[7],inactive
same,Potency,[17],10.5 µM (active)
same,Potency,[19],0.0296 µM (active)
same,Potency,[18],2.96 µM (active)
COc1ccc2c(c1)c(C1=C(c3c[nH]c4ccccc34)C(=O)NC1=O)cn2CCCN(C)C,Potency,[8],16.6 µM (active)
same,Potency,[9],14.8 µM (active)
same,Potency,[10],0.469 µM (active)
same,Potency,[20],14.8 µM (active)
same,Potency,[12],23.5 µM (active)
same,Potency,[4],23.5 µM (active)
same,Potency,[5],inactive
same,Potency,[15],14.8 µM (active)
same,Potency,[16],37.2 µM (active)
same,Potency,[18],26.4 µM (active)
CC1=C[C@@H]2[C@@H]([C@@H](O)C[C@@]3(C)[C@H]2C[C@@H](C)[C@]3(O)C(=O)CO)[C@@]2(C)Cc3cnn(-c4ccccc4)c3C=C12,Potency,[1],18.7 µM (active)
same,Potency,[11],20.9 µM (active)
same,Potency,[3],23.5 µM (active)
same,Potency,[13],0.0083 µM (active)
same,Potency,[4],20.9 µM (active)
same,Potency,[14],0.0332 µM (active)
same,Potency,[15],23.5 µM (active)
same,Potency,[7],9.35 µM (active)
same,Potency,[16],1.87 µM (active)
same,Potency,[19],18.7 µM (active)
same,Potency,[18],20.9 µM (active)
CCCCc1ccc(NS(=O)(=O)c2ccc(C)c(C(=O)N3CCN(c4cccc(C)c4C)CC3)c2)cc1,Potency,[1],20.9 µM (active)
same,Potency,[2],23.5 µM (active)
same,Potency,[11],18.7 µM (active)
same,Potency,[13],14.8 µM (active)
same,Potency,[5],23.5 µM (active)
same,Potency,[6],23.5 µM (active)
same,Potency,[14],inactive
same,Potency,[15],18.7 µM (active)
same,Potency,[19],20.9 µM (active)
NC(=O)c1ncn([C@@H]2O[C@H](CO)[C@@H](O)[C@@H]2O)n1,Potency,[8],inactive
same,Potency,[9],inactive
same,Potency,[10],inactive
same,Potency,[2],inactive
same,Potency,[12],inactive
same,Potency,[3],inactive
same,Potency,[13],8.33 µM (active)
same,Potency,[5],inactive
same,Potency,[6],inactive
same,Potency,[7],inactive
COc1cc(Cl)cn2c(-c3cccc(NC4CNC4)n3)cnc12,Potency,[1],20.9 µM (active)
same,Potency,[11],20.9 µM (active)
same,Potency,[4],16.6 µM (active)
same,Potency,[6],20.9 µM (active)
same,Potency,[7],9.35 µM (active)
same,Potency,[16],13.2 µM (active)
same,Potency,[19],9.35 µM (active)
Cc1ccc(NC(=O)c2cccc(N(C)C)c2)cc1NC(=O)c1ccc(O)cc1,Potency,[1],7.43 µM (active)
same,Potency,[12],0.118 µM (active)
same,Potency,[3],inactive
same,Potency,[13],0.418 µM (active)
same,Potency,[4],4.18 µM (active)
same,Potency,[14],inactive
same,Potency,[7],0.059 µM (active)
same,Potency,[16],1.32 µM (active)
same,Potency,[17],23.5 µM (active)
CN1CCN(c2ncc(-c3cc(Cl)cc(Cl)c3Cl)c(N)n2)CC1,Potency,[1],inactive
same,Potency,[2],inactive
same,Potency,[12],23.5 µM (active)
same,Potency,[3],inactive
same,Potency,[13],11.8 µM (active)
same,Potency,[4],inactive
same,Potency,[5],inactive
same,Potency,[14],18.7 µM (active)
same,Potency,[15],inactive
same,Potency,[7],33.2 µM (active)
same,Potency,[16],inactive
same,Potency,[17],inactive
same,Potency,[18],26.4 µM (active)
O=C1Nc2ccc(I)cc2C1=Cc1cc(Br)c(O)c(Br)c1,Potency,[1],16.6 µM (active)
same,Potency,[2],16.6 µM (active)
same,Potency,[3],inactive
same,Potency,[4],inactive
same,Potency,[16],8.33 µM (active)
same,Potency,[17],10.5 µM (active)
same,Potency,[19],18.7 µM (active)
same,Potency,[18],inactive
Cc1c(C(=O)Nc2ccc(N3C[C@@H](C)O[C@@H](C)C3)nc2)cccc1-c1ccc(OC(F)(F)F)cc1,Potency,[1],18.7 µM (active)
same,Potency,[11],11.8 µM (active)
same,Potency,[13],14.8 µM (active)
same,Potency,[5],9.35 µM (active)
same,Potency,[6],13.2 µM (active)
same,Potency,[7],9.35 µM (active)
same,Potency,[16],20.9 µM (active)
same,Potency,[19],26.4 µM (active)
same,Potency,[18],5.9 µM (active)
C[C@@H](O)[C@H]1C(=O)N2C(C(=O)OCOC(=O)C(C)(C)C)=C(SC3CN(C4=NCCS4)C3)[C@H](C)[C@H]12,Potency,[1],inactive
same,Potency,[2],inactive
same,Potency,[20],inactive
same,Potency,[12],inactive
same,Potency,[4],16.6 µM (active)
same,Potency,[5],inactive
same,Potency,[6],inactive
same,Potency,[17],inactive
same,viability,[19],111%
